# Among all 39,000 compounds or so, about 3,300 (8.5%) were called active. What follows is part of a selection rich in actives, with near analogues and random picks from the rest.
# Tested on: HepG2
# Experiment: cytotoxicity call (relative viability < 0.9)
# Details: 10 µM
row,SMILES,cytotoxicity call
1,C[C@@H]1CN([C@H](C)CO)C(=O)c2cc(NC(=O)Nc3ccc(F)cc3)ccc2O[C@@H]1CN(C)Cc1ccc(Oc2ccccc2)cc1,active
2,C[C@@H]1CN([C@H](C)CO)C(=O)c2cc(NS(=O)(=O)c3ccc(F)cc3)ccc2O[C@H]1CN(C)Cc1ccc(-c2ccccc2)cc1,active
3,C[C@H](CO)N1C[C@H](C)[C@@H](CN(C)Cc2ccccc2)Oc2ccc(NC(=O)CCCN(C)C)cc2C1=O,inactive
4,C[C@H](CO)N1C[C@H](C)[C@@H](CN(C)Cc2ccc(Cl)c(Cl)c2)Oc2c(NC(=O)NC3CCCCC3)cccc2C1=O,inactive
5,COc1ccc(CN(C)C[C@@H]2Oc3ccc(NC(=O)Nc4ccc(C(F)(F)F)cc4)cc3C(=O)N([C@@H](C)CO)C[C@@H]2C)cc1,active
6,Cc1ccc(S(=O)(=O)N(C)C[C@H]2Oc3c(NC(=O)c4ccncc4)cccc3C(=O)N([C@H](C)CO)C[C@@H]2C)cc1,inactive
7,O=C1CN(S(=O)(=O)Cc2ccccc2)C[C@@H]2[C@@H](c3ccc(C#Cc4cccc(F)c4)cc3)[C@H](CO)N12,inactive
8,C[C@H](CO)N1C[C@H](C)[C@H](CN(C)C(=O)NC2CCCCC2)Oc2c(NS(=O)(=O)c3cn(C)cn3)cccc2C1=O,inactive
9,C[C@@H]1CCCCO[C@@H](CN(C)C(=O)Nc2ccc3c(c2)OCO3)[C@@H](C)CN([C@H](C)CO)C(=O)c2cc(NS(=O)(=O)c3ccc(F)cc3)ccc2O1,inactive
10,Cn1c(=O)c2c(ncn2CC(=O)N2CCN(c3ccccc3)CC2)n(C)c1=O,inactive
11,C[C@@H]1CN([C@@H](C)CO)S(=O)(=O)c2ccc(Br)cc2O[C@H]1CN(C)C(=O)Nc1ccc2c(c1)OCO2,inactive
12,COc1ccc(CN(C)C[C@H]2OCCCC[C@H](C)Oc3ccc(NS(=O)(=O)c4ccc(C)cc4)cc3C(=O)N([C@H](C)CO)C[C@H]2C)cc1,inactive
13,COc1ccccc1C#Cc1ccc2c(c1)O[C@@H](CN(C)Cc1cncnc1)[C@@H](C)CN([C@@H](C)CO)S2(=O)=O,inactive
14,C[C@@H]1CN([C@@H](C)CO)C(=O)c2cc(NC(=O)Nc3cccc4ccccc34)ccc2O[C@H]1CN(C)Cc1ccncc1,inactive
15,C[C@@H]1CN([C@@H](C)CO)C(=O)Cc2cc(NS(=O)(=O)c3cccs3)ccc2O[C@H]1CN(C)S(=O)(=O)c1cccs1,inactive
16,CC(C)(C)c1nc(-c2cccc(NS(=O)(=O)c3c(F)cccc3F)c2F)c(-c2ccnc(N)n2)s1,inactive
17,Cc1ccc(S(=O)(=O)Nc2ccc3c(c2)C(=O)N([C@@H](C)CO)C[C@@H](C)[C@@H](CN(C)Cc2ccc(C(F)(F)F)cc2)O3)cc1,inactive
18,CCCN(C)C[C@@H]1OCCCC[C@@H](C)Oc2ccc(NC(=O)NC3CCCCC3)cc2C(=O)N([C@H](C)CO)C[C@@H]1C,active
19,CN(C)Cc1cn(CC[C@H]2CC[C@@H](NC(=O)Cc3cccnc3)[C@@H](CO)O2)nn1,inactive
20,C[C@H]1CN([C@@H](C)CO)C(=O)Cc2cc(NC(=O)Cc3cn(C)c4ccccc34)ccc2O[C@H]1CN(C)Cc1ccc(C(F)(F)F)cc1,active

row,SMILES,cytotoxicity call
1,C[C@@H]1CN([C@@H](C)CO)C(=O)c2cc(NC(=O)CCN3CCOCC3)ccc2O[C@H]1CN(C)Cc1ccc2c(c1)OCO2,inactive
2,Cc1ccc(S(=O)(=O)N(C)C[C@H]2OCCCC[C@H](C)Oc3ccc(NS(=O)(=O)c4ccc(Cl)cc4)cc3C(=O)N([C@H](C)CO)C[C@H]2C)cc1,inactive
3,C[C@@H]1CN([C@H](C)CO)C(=O)Cc2cc(NC(=O)Cc3cn(C)c4ccccc34)ccc2O[C@@H]1CN(C)Cc1ccc(Oc2ccccc2)cc1,active
4,C[C@H](CO)N1C[C@H](C)[C@H](CN(C)C(=O)Nc2cccc(C(F)(F)F)c2)OCc2ccccc2-c2c(n(C)c3ccccc23)C1=O,inactive
5,O=c1[nH]c(=O)n([C@H]2C[C@H](O)[C@@H](CO)O2)cc1C(F)(F)F,active
6,C[C@@H]1CCCCO[C@H](CN(C)C(=O)Nc2ccc(F)cc2)[C@H](C)CN([C@H](C)CO)C(=O)c2cc(NS(=O)(=O)c3cccs3)ccc2O1,inactive
7,Cc1ccc(S(=O)(=O)Nc2ccc3c(c2)C(=O)N([C@@H](C)CO)C[C@H](C)[C@@H](CN(C)Cc2ccc(Oc4ccccc4)cc2)O3)cc1,inactive
8,C[C@@H]1CN([C@H](C)CO)C(=O)c2cccc(NS(=O)(=O)c3cccs3)c2O[C@@H]1CN(C)S(=O)(=O)c1ccc(F)cc1,inactive
9,CNC(=O)c1c(O)c2ccccc2[nH]c1=O,inactive
10,CCCN(C)C[C@@H]1OCCCC[C@@H](C)Oc2ccc(NC(=O)CCC(F)(F)F)cc2C(=O)N([C@@H](C)CO)C[C@@H]1C,inactive
11,CCC(=O)OC1C2CC3=C4CC(=O)OC(c5ccoc5)C4(C)CCC3C(C)(C2=O)C(CC(=O)OC)C1(C)C (stereo not drawn),inactive
12,C[C@@H]1CN([C@@H](C)CO)C(=O)Cc2cc(NC(=O)CCC(F)(F)F)ccc2O[C@@H]1CN(C)S(=O)(=O)c1cccs1,inactive
13,C[C@@H]1CN([C@@H](C)CO)C(=O)c2cc(N(C)C)ccc2O[C@H]1CN(C)S(=O)(=O)c1ccc(Cl)cc1,inactive
14,C[C@@H]1CCCCO[C@@H](CN(C)C(=O)c2ccccc2)[C@H](C)CN([C@H](C)CO)C(=O)c2cc(NC(=O)c3ccccc3)ccc2O1,inactive
15,CC(=O)O[C@@H]1CC[C@@]2(C)[C@@H](CC[C@]3(C)[C@@H]2C(=O)C=C2[C@@H]4[C@@H](C)[C@H](C)CC[C@]4(C)CC[C@]23C)[C@@]1(C)C(=O)O,inactive
16,C[C@H](CO)N1C[C@H](C)[C@H](CN(C)C(=O)Nc2cccc3ccccc23)OCCCC[C@H](C)Oc2ccc(NC(=O)NC3CCCCC3)cc2C1=O,active
17,C[C@@H]1CCCCO[C@H](CN(C)Cc2ccc(C(F)(F)F)cc2)[C@@H](C)CN([C@@H](C)CO)C(=O)c2cc(NC(=O)NC3CCCCC3)ccc2O1,active
18,C[C@H]1CN([C@@H](C)CO)C(=O)c2cc(C#CC3(O)CCCC3)cnc2O[C@@H]1CN(C)S(=O)(=O)c1ccc(F)cc1,inactive
19,C[C@@H]1CN([C@@H](C)CO)C(=O)Cc2cc(NC(=O)Nc3ccc(C(F)(F)F)cc3)ccc2O[C@H]1CN(C)S(C)(=O)=O,inactive

# Source: the antibiotic and cytotoxicity screens of Wong et al. (2023)
